An excerpt weighted towards active compounds, which were near 1.5% of everything screened.
RECQ1 inh-1: inhibitors of human RECQ1 DNA helicase. 240,000 tested, 0.54% active. RECQ1 DNA unwinding, red fluorescence kinetic read. Potency, µM (titrated, usually from 57.3 µM), actives largely listed as inhibitors. P46063; also: nearly all actives have a fitted effect of over 30% in size
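RECQ1T1 50 nM; forked duplex (20 bp + 30-nt ss tails) 200 nM, ATP 2 mM final; pH 8.0, 2 mM MgCl2, 2.5 ug/ml poly(dI-dC); 15 min compound preincubation; discontinuous kinetic read over 2 h at RT.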
FEN1 inhibitor: inhibitors of human flap endonuclease 1. 390,000 tested, 0.35% active. Recombinant FEN1 flap cleavage, fluorescence, 15 min. AID 588795. P39748. Potency, µM (top dose mostly 114 µM), usual class: inhibitors; also: nearly all actives have a fitted effect of over 65% in size
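In this screen, 50 nM flap DNA substrate was added to 10 nM FEN1 pretreated with compound for 15 min at room temperature; cleavage was followed with reads at 0 and 15 min, and Hill fitting gave concentration–response parameters.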
PI5P4K alpha inh: PI5P4K alpha (human) kinase inhibition; 330,000 tested, 1.2% active; PI5P4Kalpha enzyme, ADP-Glo luminescence, 60 min; active compounds read low; max response, %; active = max response of -50% or lower; inconclusive = between -30% and -50%; inactive = -30% or higher; also: value at the top dose of about 77 µM
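ADP-Glo luminescence end-point after a 60 min room-temperature kinase reaction. PI5P4Kalpha and substrate in HEPES pH 7.4 buffer with EGTA, 0.1% CHAPS and 5% DMSO; ATP at 5 microM final.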
APE1 inh-1: inhibitors of human APE1 endonuclease. Potency, µM (titrated, usually from 65.8 µM), most hits filed as inhibitors. P27695. 350,000 tested, 0.35% active. AID 2517. recombinant APE1, TAMRA/BHQ-2 abasic DNA cleavage fluorescence; also: nearly all actives have a fitted effect of over 55% in size
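Enzyme (0.75 nM final) and test compound are incubated 15 min at room temperature before adding 50 nM quenched THF abasic-site duplex. Cleavage dequenches TAMRA, followed at 525/598 nm over three reads one minute apart.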
BLM inh-1: blocks DNA unwinding by human BLM helicase | Potency, µM (series often up to 56.1 µM), usual class: inhibitors | 350,000 tested, 0.2% active | recombinant BLM DNA unwinding, fluorescence dequenching | P54132; also: nearly all actives have a fitted effect of over 35% in size
GCN5L2 inh: blocks human GCN5L2 histone acetyltransferase | 390,000 tested, 0.21% active | Q92830 | GCN5L2 HAT assay, ThioGlo1 CoA-SH fluorescence | Potency, µM (top dose mostly 58.9 µM), actives largely listed as inhibitors
Target sequence (Q92830 whole entry, looked up): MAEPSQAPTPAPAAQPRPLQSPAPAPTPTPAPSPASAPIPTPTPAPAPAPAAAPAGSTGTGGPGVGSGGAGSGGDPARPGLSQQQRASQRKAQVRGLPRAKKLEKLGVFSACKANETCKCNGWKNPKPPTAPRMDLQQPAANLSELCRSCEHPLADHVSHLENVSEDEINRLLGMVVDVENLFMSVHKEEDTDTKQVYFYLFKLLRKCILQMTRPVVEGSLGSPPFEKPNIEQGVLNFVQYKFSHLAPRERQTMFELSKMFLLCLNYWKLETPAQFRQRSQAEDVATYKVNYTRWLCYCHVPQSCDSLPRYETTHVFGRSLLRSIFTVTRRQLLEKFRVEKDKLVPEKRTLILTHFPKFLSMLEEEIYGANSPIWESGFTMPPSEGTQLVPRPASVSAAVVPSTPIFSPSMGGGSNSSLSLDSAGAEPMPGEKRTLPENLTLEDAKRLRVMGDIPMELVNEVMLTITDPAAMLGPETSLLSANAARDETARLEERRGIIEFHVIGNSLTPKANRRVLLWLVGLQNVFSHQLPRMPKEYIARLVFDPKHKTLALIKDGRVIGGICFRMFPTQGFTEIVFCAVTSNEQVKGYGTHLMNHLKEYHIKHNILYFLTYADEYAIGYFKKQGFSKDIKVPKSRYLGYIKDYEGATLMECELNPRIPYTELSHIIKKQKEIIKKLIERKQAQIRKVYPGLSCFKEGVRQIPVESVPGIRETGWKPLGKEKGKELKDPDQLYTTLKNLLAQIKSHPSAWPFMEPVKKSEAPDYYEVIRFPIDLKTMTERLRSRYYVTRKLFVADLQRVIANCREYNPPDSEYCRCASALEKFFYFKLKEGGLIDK
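Preincubate 20nM GCN5L2 with compound 15 min, RT → add 50uM ThioGlo1 + 75uM H3(1-25) + 70uM acetyl-CoA → read fluorescence 0 and 20 min. Primary qHTS; fluorescent artifacts likely.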
APE1 dye cs: DNA dye displacement counter-screen activity; shares compounds with APE1 inh-1; DNA fluorescent dye displacement counterscreen, fluorescence; Potency, µM (top dose mostly 28.5 µM), most hits filed as inhibitors; 480 tested, 7% active; AID 2564;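 also: loss of thiazole orange fluorescence as the dye is displaced from duplex DNA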
EndoIV counter: counter-screen for APE1 inhibitors: inhibitors of E. coli endonuclease IV | E. coli Endo IV, fluorogenic AP-site DNA cleavage | 560 tested, 4% active | shares compounds with APE1 inh-1 | Potency, µM (top dose mostly 27.1 µM), hits mostly inhibitors
APE1 inh-2: confirmation of inhibitors of human APE1 endonuclease; Potency, µM (doses to about 57.1 µM), usual class: inhibitors; 750 tested, 44% active; AID 2572; shares compounds with APE1 inh-1; purified APE1, fluorogenic abasic-site DNA cleavage; also: nearly all actives have a fitted effect of over 30% in size
APE1 FP: displaces DNA from human APE1 in FP assay; shares compounds with APE1 inh-1; APE1 binding to TAMRA-labelled double-stranded DNA, fluorescence polarization displacement; Potency, µM (highest dose often 28.5 µM), hits mostly inhibitors; 480 tested, 7% active
BLM inh-2: confirmation of inhibitors of human Bloom syndrome helicase BLM | shares compounds with BLM inh-1 | BLM DNA unwinding, fluorescence quenching, biochemical | Potency, µM, hits mostly inhibitors | 220 tested, 40% active;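 also: strand separation dequenches TAMRA so unwinding raises red fluorescence; series mostly up to about 69 µM; nearly all actives have a fitted effect of over 45% in size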
RECQ1 inh conf: confirmation of human RECQ1 helicase inhibitors; shares compounds with RECQ1 inh-1; RECQ1 helicase DNA unwinding, fluorescence; Potency, µM (highest dose often 229 µM), usual class: inhibitors; 610 tested, 28% active; AID 2708; also: nearly all actives have a fitted effect of over 45% in size
RECQ1 ADP FP: counter-screen for RECQ1 inhibitors: ADP displacement; Potency, µM (doses to about 228 µM), most hits filed as inhibitors; ADP fluorescence polarization displacement counterscreen; 530 tested, 27% active; shares compounds with RECQ1 inh-1; AID 2711; also: nearly all actives have a fitted effect of over 45% in size
RECQ1 inh-2: blocks human RECQ1 DNA unwinding | recombinant RECQ1 DNA unwinding, red fluorescence | shares compounds with RECQ1 inh-1 | Potency, µM (titrated, usually from 119 µM), actives largely listed as inhibitors | 1,100 tested, 15% active; also: nearly all actives have a fitted effect of over 50% in size
Large screens that a line does not name were inactive (follow-up assays come after a bar, where shown). Unless noted, calls follow the shape of the dose curve; as a rule, active = well fitted curve in the direction sought with a large enough effect; inconclusive = small, poorly fitted or top-dose-only effect, or another doubt; inactive = no such curve, though single readings can be large; an effect the other way counts as inactive or inconclusive.

CCCCc1cc2c(cn1)=C(OC(=O)c1ccc(Cl)nc1)C(C)(OC(=O)CC)C(=O)C=2 (stereo not drawn)	none (no result: FEN1 inhibitor, PI5P4K alpha inh, GCN5L2 inh)
CC(=O)OCCNc1cc(SCc2ccco2)c2nonc2c1[N+](=O)[O-]	RECQ1 inh-1 7.1µM, FEN1 inhibitor inconclusive, PI5P4K alpha inh inconclusive, APE1 inh-1 13µM | APE1 dye cs inactive | EndoIV counter inactive | APE1 inh-2 14µM | APE1 FP inactive | RECQ1 inh conf inactive | RECQ1 inh-2 inactive
S=C(Nc1ccc2nsnc2c1)NC1CCCCC1	BLM inh-1 13µM | BLM inh-2 inactive
COc1ccc(OC)c(C=Cc2ccc([N+](=O)[O-])cc2)c1	none (no result: RECQ1 inh-1, FEN1 inhibitor, APE1 inh-1, BLM inh-1, GCN5L2 inh)
O=C1C=C(O)c2cccc(O)c2C1=O	RECQ1 inh-1 inconclusive, FEN1 inhibitor inconclusive, PI5P4K alpha inh inconclusive, APE1 inh-1 inconclusive, GCN5L2 inh inconclusive | APE1 dye cs inactive | EndoIV counter inactive | APE1 inh-2 inactive | APE1 FP inactive | RECQ1 inh-2 inactive
O=C(CSc1nnc2scc(-c3ccccc3)n12)Nc1nsc(-c2ccccc2)n1	FEN1 inhibitor inconclusive, BLM inh-1 20µM (no result: PI5P4K alpha inh) | BLM inh-2 36µM
Cc1ccc(CNc2ncnc3ccc(-c4c(C)noc4C)cc23)cc1	none (no result: FEN1 inhibitor, PI5P4K alpha inh, GCN5L2 inh)
COc1cc(-c2nc3ccc(N4CCN(C)CC4)cc3[nH]2)cc(OC)c1OC	FEN1 inhibitor inconclusive, PI5P4K alpha inh inconclusive, BLM inh-1 20µM, GCN5L2 inh inconclusive | BLM inh-2 inconclusive
O=C1c2ccccc2C(=O)N1/N=C/c1ccc(O)c(O)c1O	RECQ1 inh-1 6.3µM, FEN1 inhibitor 11µM, PI5P4K alpha inh -55, APE1 inh-1 0.71µM | APE1 dye cs inactive | EndoIV counter inactive | APE1 inh-2 inconclusive | APE1 FP inactive | RECQ1 inh conf inconclusive | RECQ1 ADP FP 35µM
Cc1cc([N+](=O)[O-])cc(/C=N/n2c(C)nc3ccccc3c2=O)c1O	none
Cc1ccc(NC(=O)CN2C(=O)N/C(=C/c3ccco3)C2=O)cc1	RECQ1 inh-1 4µM, PI5P4K alpha inh inconclusive, APE1 inh-1 3.2µM, GCN5L2 inh inconclusive | APE1 dye cs inactive | EndoIV counter inactive | APE1 inh-2 inconclusive | APE1 FP inactive | RECQ1 inh conf 40µM | RECQ1 ADP FP 50µM
CC1(C)CCCN(C(=O)c2coc(=O)c(Br)c2)C1	RECQ1 inh-1 11µM, FEN1 inhibitor 56µM, PI5P4K alpha inh -82, APE1 inh-1 4µM | APE1 inh-2 1.3µM | RECQ1 inh conf 20µM | RECQ1 ADP FP inactive
Cc1cc(O)ccc1C1(c2ccc(O)cc2C)OC(=O)c2ccccc21	none
Cc1nc2ccc3nc(NC(=O)C4COc5ccccc5O4)sc3c2s1 (stereo not drawn)	none | BLM inh-2 inactive
COc1cccc(C(=O)N(Cc2cc3cc(C)ccc3[nH]c2=O)C(C)C)c1	RECQ1 inh-1 inconclusive | RECQ1 inh-2 inactive
O=C1c2ccccc2C(=O)N1c1ccc(O)cc1	none (no result: RECQ1 inh-1, PI5P4K alpha inh, APE1 inh-1, BLM inh-1, GCN5L2 inh)
O=C1c2ccccc2-c2onc3ccc(NCc4ccco4)c1c23	RECQ1 inh-1 20µM, FEN1 inhibitor 8.9µM, APE1 inh-1 inconclusive | APE1 inh-2 14µM | RECQ1 inh-2 40µM
CC(SC(=S)N1CCOCC1)C(=O)O (stereo not drawn)	none
Cc1nn(Cc2c(F)cccc2Cl)c(C)c1NC(=O)C1CC1	none
COC(=O)c1c(NC(=O)COC(=O)c2ccc(NC(=O)CC#N)cc2)sc2c1CCCCC2	FEN1 inhibitor inconclusive, PI5P4K alpha inh -62, BLM inh-1 32µM | BLM inh-2 inconclusive
CC(CC(C)(C)C)CP(=O)(O)CC(C)CC(C)(C)C (stereo not drawn)	APE1 inh-1 inconclusive (no result: FEN1 inhibitor, PI5P4K alpha inh)
CC(=O)Nc1ccc2c(COC(=O)CC3Sc4ccccc4NC3=O)cc(=O)oc2c1 (stereo not drawn)	RECQ1 inh-1 inconclusive, PI5P4K alpha inh inconclusive, APE1 inh-1 inconclusive | APE1 inh-2 35µM | RECQ1 inh-2 inconclusive
Cc1nnc2ccc(-c3ccc(NS(=O)(=O)c4ccccc4)cc3)nn12	none (no result: RECQ1 inh-1, BLM inh-1)
